Assay [1] has as its system Wnt5a (protein binding on small-molecule microarray). The assay can be described thus: Wnt5a binders on small-molecule microarray, primary screen, biophysical, 635/667 nm fluorescence (AID 1142).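 Note: fluorescence read at 667 nm with signal to noise per printed feature.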 The following applies: 635 nm fluorescence, higher = more signal.
A short description of assay [2]: cell viability in Huh7 cells, primary screen, cytotoxicity control for HCV replication inhibitor project, CellTiter-Glo luminescence, basal, 48 h (AID 1143).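 Note: Huh7 hepatoma cells carrying a hepatitis C replication reporter with no stimulus; test concentration not given here.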 As to conditions: Huh7 HCV replicon, higher = more signal, called active from +8 up or from −8 down.
Assay [3] in a line: P. aeruginosa biofilm formation inhibitors, primary screen, PAO1 strain, BacTiter-Glo luminescence, LB-PBS (AID 1144). The following applies: 12 h, higher = more signal.
Assay [4] can be described thus: CREB reporter modulators without forskolin, primary screen, cell-based, PC12, CRE-LacZ reporter, unstimulated (AID 1145). As to conditions: no forskolin, luminescence, 4.5 h, higher = more signal, called active from +8 up or from −8 down.
The nature of assay [5]: CREB reporter modulators under forskolin, primary screen, cell-based, PC12, CRE-LacZ reporter, forskolin-stimulated (AID 1146).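 Note: PC12 cells with 6xCRE LacZ reporter stimulated by forskolin 10 µM; beta-galactosidase reporter signal reflecting CREB driven transcription.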 The following applies: luminescence, 4.5 h, higher = more signal, called active from +8 up or from −8 down.
Assay [6] addresses Streptavidin (Streptomyces avidinii) (UniProt P22629). The assay can be described thus: streptavidin binders on small-molecule microarray, primary screen, artefact control for SMM compound annotation, biophysical, 635/667 nm fluorescence (AID 1147).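 Note: signal reflects streptavidin binding to arrayed compounds as a control protein.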 The following applies: streptavidin binding, higher = more signal.
Assay [7] in a line: small-molecule binders of probe aInhba, primary screen, biochemical, small-molecule microarray, 635/667 nm fluorescence (AID 1148).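 Note: score merges 667nm spot fluorescence with signal-to-noise for antibody binding to printed compounds.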 As to conditions: higher = more signal.
For assay [8], the target named is Torsin-1A (Homo sapiens) (UniProt O14656). The assay can be described thus: torsin A binders from cell lysate, primary screen, small-molecule microarray, wild-type, 635/667 nm (AID 1149). As to conditions: COS7 hTOR1A-WT lysate, 635 nm fluorescence, higher = more signal.
Chain of Torsin-1A (Homo sapiens) (O14656 whole entry, looked up): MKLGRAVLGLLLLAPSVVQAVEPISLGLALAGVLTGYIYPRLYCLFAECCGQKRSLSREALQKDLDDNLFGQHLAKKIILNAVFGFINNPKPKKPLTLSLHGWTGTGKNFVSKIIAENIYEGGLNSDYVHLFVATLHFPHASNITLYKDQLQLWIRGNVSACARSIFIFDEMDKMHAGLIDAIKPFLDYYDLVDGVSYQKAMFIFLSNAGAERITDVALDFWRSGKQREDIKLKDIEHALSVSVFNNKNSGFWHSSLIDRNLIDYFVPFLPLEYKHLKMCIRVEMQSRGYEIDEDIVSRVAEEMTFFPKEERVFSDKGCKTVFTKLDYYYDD
The target is the same in assay [9]. The assay can be described thus: small-molecule binders of mutant TOR1A in lysate, primary screen, cell lysate, small-molecule microarray, COS7 lysate, 635/667 nm fluorescence (AID 1150).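 Note: score pools 667 nm emission and signal to noise measuring lysate protein binding.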 As to conditions: COS7 hTOR1A mutant lysate, 635 nm fluorescence, higher = more signal.
Assay [10] relates to Sonic hedgehog protein (Shh). The assay can be described thus: small-molecule binders of Shh protein, primary screen, biochemical, small-molecule microarray, 635/667 nm fluorescence (AID 1151).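 Note: Shh protein binding to compounds spotted on small-molecule microarray slides; score combines spot fluorescence intensity with signal-to-noise across triplicate slides.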 As to conditions: small-molecule microarray binding, 635 nm fluorescence; higher = more signal.
The nature of assay [11]: E. coli DRC41 culture turbidity changes, primary screen, E. coli filamentation inducer project, strain DRC41, OD650, 48 h (AID 1152).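 Note: E. coli MC1000 strain DRC41 lacking acrAB efflux pump and sulA.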 The following applies: E. coli DRC41 (acrAB sulA), higher = more signal, called active from +8 up or from −8 down.
Assay [12] can be described thus: small-molecule binders of probe aLefty1, primary screen, biochemical, small-molecule microarray, 635/667 nm fluorescence (AID 1153).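 Note: score merges spot fluorescence with signal-to-noise ratio from the scanned slide images.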 As to conditions: higher = more signal.
Assay [13] is described as follows: PSAC antagonists in infected red cells, primary screen, cell-based, P. falciparum Indochina, OD700, 1 h (AID 1154). As to conditions: P. falciparum Indochina infected RBC osmotic lysis, higher = more signal, called active from +8 up or from −8 down.
A short description of assay [14]: PSAC antagonists in infected red cells, primary screen, cell-based, P. falciparum Indochina, OD700, 2 h (AID 1155).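 Note: lysis reports solute entry through the parasite surface anion channel PSAC; channel blockers reduce lysis of infected cells.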 As to conditions: P. falciparum Indochina infected erythrocytes, osmotic lysis OD700; higher = more signal, called active from +8 up or from −8 down.
The nature of assay [15]: osmotic lysis modulators in infected erythrocytes, primary screen, PSAC antagonist project, cell-based, P. falciparum Indochina, OD700, 3 h (AID 1156). As to conditions: higher = more signal, called active from +8 up or from −8 down.
The nature of assay [16]: PSAC antagonists in infected red cells, primary screen, cell-based, P. falciparum Indochina, OD700, 18 h (AID 1157). The following applies: P. falciparum Indochina infected erythrocytes, osmotic lysis OD700, 18 h; higher = more signal, called active from +8 up or from −8 down.
Assay [17] can be described thus: modulators of S6 phosphorylation in cells, primary screen, cell-based, A549, cytoblot, luminescence, serum-stimulated (AID 1158).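 Note: serum-stimulated A549 lung adenocarcinoma cells; signal is phosphorylated S6 detected by cytoblot immunostaining with HRP secondary.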 The following applies: A549 phospho-S6 cytoblot, 5 h, higher = more signal.
Assay [18] concerns the target NADPH oxidase 2 (Homo sapiens) (UniProt P04839). Kind of assay: NOX2-dependent H2O2 signal modulators, primary screen, NOX inhibitor project, cell-based, HEK293-NOX2, PMA-stimulated, Amplex Red fluorescence (AID 1159). Note: test concentration not given here. As to conditions: 45 min, higher = more signal, called active from +8 up or from −8 down.
The target in assay [19] is NADPH oxidase 4 (Homo sapiens) (UniProt Q9NPH5). The assay can be described thus: NOX4-dependent H2O2 signal modulators, primary screen, NOX inhibitor project, cell-based, HEK293-NOX4, tetracycline-induced, Amplex Red fluorescence (AID 1160). The following applies: 45 min, higher = more signal, called active from +8 up or from −8 down.
Chain of NADPH oxidase 4 (Homo sapiens) (Q9NPH5 whole entry, looked up): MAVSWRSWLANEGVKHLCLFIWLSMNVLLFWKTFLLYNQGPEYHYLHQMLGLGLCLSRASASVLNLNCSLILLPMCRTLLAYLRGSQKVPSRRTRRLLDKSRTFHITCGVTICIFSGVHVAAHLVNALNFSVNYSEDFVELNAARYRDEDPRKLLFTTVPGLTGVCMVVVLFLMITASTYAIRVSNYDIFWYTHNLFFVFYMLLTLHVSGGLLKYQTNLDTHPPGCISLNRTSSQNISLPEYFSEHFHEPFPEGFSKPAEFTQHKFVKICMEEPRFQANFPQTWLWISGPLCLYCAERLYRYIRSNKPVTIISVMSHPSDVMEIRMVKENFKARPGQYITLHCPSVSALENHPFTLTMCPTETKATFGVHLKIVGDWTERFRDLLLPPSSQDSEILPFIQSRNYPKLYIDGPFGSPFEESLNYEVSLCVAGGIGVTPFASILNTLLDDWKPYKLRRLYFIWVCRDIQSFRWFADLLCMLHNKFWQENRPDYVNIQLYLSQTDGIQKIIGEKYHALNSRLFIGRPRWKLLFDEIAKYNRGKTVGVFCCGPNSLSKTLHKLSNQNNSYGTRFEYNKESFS
Assay [20] has as its target NADPH oxidase 5 (Homo sapiens) (UniProt Q96PH1). The assay can be described thus: NOX5-dependent H2O2 signal modulators, primary screen, NOX inhibitor project, cell-based, HEK293-NOX5, Amplex Red fluorescence (AID 1161). The following applies: HEK293-NOX5, ionomycin, 45 min, higher = more signal.

Active and inactive are the calls of the source. Unless noted, the rule behind the calls is not given here.

Experimental findings from PubChem BioAssay are described below.

Chain of NADPH oxidase 2 (Homo sapiens) (P04839 whole entry, looked up): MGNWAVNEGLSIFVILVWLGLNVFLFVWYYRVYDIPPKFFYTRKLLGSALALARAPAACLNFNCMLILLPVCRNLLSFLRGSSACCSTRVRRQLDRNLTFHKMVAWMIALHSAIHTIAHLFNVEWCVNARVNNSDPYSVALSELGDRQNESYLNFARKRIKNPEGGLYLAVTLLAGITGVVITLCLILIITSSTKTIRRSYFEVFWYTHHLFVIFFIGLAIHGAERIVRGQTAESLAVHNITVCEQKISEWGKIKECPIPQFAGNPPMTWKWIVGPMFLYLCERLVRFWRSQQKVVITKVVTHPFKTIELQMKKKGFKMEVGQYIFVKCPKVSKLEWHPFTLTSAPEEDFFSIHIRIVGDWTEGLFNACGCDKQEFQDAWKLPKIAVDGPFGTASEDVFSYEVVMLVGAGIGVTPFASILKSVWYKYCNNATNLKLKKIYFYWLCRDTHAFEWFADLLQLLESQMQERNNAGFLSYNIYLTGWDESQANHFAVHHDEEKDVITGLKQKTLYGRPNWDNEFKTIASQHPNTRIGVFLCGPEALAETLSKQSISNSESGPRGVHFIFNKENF
Chain of Streptavidin (Streptomyces avidinii) (P22629 whole entry, looked up): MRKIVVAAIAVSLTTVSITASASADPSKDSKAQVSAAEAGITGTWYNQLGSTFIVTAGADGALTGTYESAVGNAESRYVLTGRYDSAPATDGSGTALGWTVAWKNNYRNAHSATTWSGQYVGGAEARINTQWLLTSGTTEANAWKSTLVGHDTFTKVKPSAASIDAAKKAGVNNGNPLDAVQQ
Chain of NADPH oxidase 5 (Homo sapiens) (Q96PH1 whole entry, looked up): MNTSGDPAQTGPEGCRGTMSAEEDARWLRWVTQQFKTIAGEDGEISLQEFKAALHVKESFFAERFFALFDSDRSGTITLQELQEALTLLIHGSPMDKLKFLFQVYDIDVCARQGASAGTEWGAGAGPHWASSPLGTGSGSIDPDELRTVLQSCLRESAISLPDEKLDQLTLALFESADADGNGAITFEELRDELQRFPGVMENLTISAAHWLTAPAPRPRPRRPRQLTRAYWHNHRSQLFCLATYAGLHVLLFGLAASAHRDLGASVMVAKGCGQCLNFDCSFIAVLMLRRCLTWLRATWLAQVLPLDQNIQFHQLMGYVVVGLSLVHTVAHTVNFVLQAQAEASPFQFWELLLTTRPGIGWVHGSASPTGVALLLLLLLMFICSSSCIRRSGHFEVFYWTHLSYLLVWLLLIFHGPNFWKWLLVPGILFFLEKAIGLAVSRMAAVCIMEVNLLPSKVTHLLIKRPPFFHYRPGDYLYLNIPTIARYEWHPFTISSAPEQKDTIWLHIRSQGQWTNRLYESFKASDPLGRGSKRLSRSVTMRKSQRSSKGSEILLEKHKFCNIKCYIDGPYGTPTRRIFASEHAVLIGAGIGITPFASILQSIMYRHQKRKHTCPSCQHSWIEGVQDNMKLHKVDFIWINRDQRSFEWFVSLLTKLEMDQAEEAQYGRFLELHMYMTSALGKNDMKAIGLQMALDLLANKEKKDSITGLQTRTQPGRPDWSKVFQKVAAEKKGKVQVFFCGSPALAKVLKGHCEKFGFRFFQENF

Consider `O=c1cccc(-c2ccco2)o1`, for which the composite z-score in [1] turned out to be 0.302; in assay [6], 0.721; in [7], 0.0091; with Torsin-1A (Homo sapiens) [8] it was 0.444; in the assay with Torsin-1A (Homo sapiens) [9], 0.066; in assay [10] it was 2.07. Further, in [12], the composite z-score is -0.103. The z-score in [2] was -0.768 (inactive); in assay [3], 0.329 (inactive); in assay [4] it was -0.518 (inactive); in assay [5] it was 0.57 (inactive); in assay [11], -1.13 (inactive); in assay [13] it was 0.128 (inactive). Further, the z-score is 0.0564 (inactive) in assay [14]; -0.394 (inactive) in assay [15]; 0.143 (inactive) in assay [16]; -0.397 in assay [17]; 0.523 (inactive) in assay [18]; -0.772 (inactive) in [19]. For the same compound, in assay [20], the z-score is -0.722.
For the compound `CC(C)C(=C=CC[C@@H](O)c1cccc(OCCO)c1)C[C@@H](O)c1ccccn1`, the composite z-score in assay [1] was 0.189; in assay [6], -0.637; in [7], -0.13; with Torsin-1A (Homo sapiens) [8] it was -0.84; in the assay with Torsin-1A (Homo sapiens) [9], 0.405; in assay [10], 0.935. In assay [12], this compound gave a composite z-score of 0.0502. Moreover, the z-score in [2] was -0.846 (inactive); in assay [3] it was -0.382 (inactive); in assay [4] it was 1.13 (inactive); in assay [5], -0.039 (inactive); in assay [11], 0.599 (inactive); in assay [13], 8.55 (active). The z-score in assay [14] is 0.809 (inactive); in [15], 0.489 (inactive); in assay [16] it was 0.527 (inactive); in [17] it was 0.0722; in assay [18] it was -1.37 (inactive); in [19] it was -0.666 (inactive). Besides, the z-score in assay [20] was -1.45.
As for `COCCOC(=O)N1C(=O)[C@@]2(c3cc(C#CCC(C(=O)OC)C(=O)OC)ccc31)[C@H](c1ccc(O)cc1)N1[C@H](c3ccccc3)[C@H](c3ccccc3)OC(=O)[C@H]1[C@@H]2C(=O)NC[C@H](O)c1ccccc1`, the composite z-score is 0.295 in assay [1]; 1.7 in [6]; -0.0774 in assay [7]; 0.941 with Torsin-1A (Homo sapiens) [8]; 0.468 with Torsin-1A (Homo sapiens) [9]; 0.49 in assay [10]. The same compound yielded a composite z-score in assay [12] of -0.159. In addition, the z-score in assay [2] is -2.04 (inactive); in assay [3], -0.0824 (inactive); in assay [4] it was -0.231 (inactive); in assay [5], -0.196 (inactive); in assay [11] it was 1.47 (inactive); in assay [13], 1.67 (inactive). Also, the z-score in assay [14] is 0.223 (inactive); in [15], -5.49 (inactive); in assay [16], -0.0973 (inactive); in assay [17], -0.158; in assay [18], 1.72 (inactive); in [19] it was 0.876 (inactive). Further, in assay [20], the z-score is 1.32.
Consider `CN(C)CCCCNC(=O)[C@H]1C[C@H]2C(=O)N[C@@H](CCCC[N+](C)(C)C)C(=O)N2[C@H]1c1ccc(O)cc1`, for which the composite z-score in [1] is 0.0044; in assay [6], -0.202; in [7], -0.179; with Torsin-1A (Homo sapiens) [8], 0.278; in the assay with Torsin-1A (Homo sapiens) [9], 0.97; in assay [10], 0.719. In addition, the composite z-score in [12] is -0.2. Also, the z-score was -0.482 (inactive) in [2]; 1.04 (inactive) in assay [3]; -1.2 (inactive) in assay [4]; -1.14 (inactive) in [5]; 1.67 (inactive) in assay [11]; 1.32 (inactive) in [13]. Further, the z-score was -0.539 (inactive) in [14]; -0.27 (inactive) in assay [15]; -1.63 (inactive) in assay [16]; 0.0054 in [17]; 0.622 (inactive) in assay [18]; 0.319 (inactive) in assay [19]. In addition, in assay [20], the z-score stood at 1.31.
As for `CCCC=C(CCC)[C@@H](NS(=O)(=O)c1cccc2cccnc12)c1ccc(-c2ccccc2)cc1`, the composite z-score in assay [1] came out at 0.702; in assay [6], 1.42; in [7] it was 0.475; with Torsin-1A (Homo sapiens) [8] it was 0.274; in the assay with Torsin-1A (Homo sapiens) [9], 0.371; in [10] it was 0.632. This compound had a composite z-score in assay [12] of 0.396. Moreover, the z-score was -1.52 (inactive) in [2]; 0.923 (inactive) in [3]; -0.379 (inactive) in [4]; 0.415 (inactive) in assay [5]; -1.37 (inactive) in [11]; 0.012 (inactive) in assay [13]. The z-score in assay [14] was 0.451 (inactive); in [15], 1.24 (inactive); in assay [16] it was 0.913 (inactive); in assay [17] it was 0.389; in assay [18], -0.876 (inactive); in assay [19], 1.59 (inactive). In [20], this compound returned a z-score of 2.39.
For the compound `CN1C(=O)C2C=CC(C(O)c3ccc(I)cc3)N(Nc3ccccc3)C2C1=O` (stereo not given), the composite z-score in assay [1] was 0.377; in assay [6], 1.76; in assay [7], -0.0209; with Torsin-1A (Homo sapiens) [8], 0.338; with Torsin-1A (Homo sapiens) [9] it was 0.696; in [10], -0.0996. The composite z-score in [12] was found to be 0.195. For the same compound, the z-score in [2] was 0.134 (inactive); in assay [3] it was -0.507 (inactive); in assay [4] it was 1.77 (inactive); in assay [5] it was 1.34 (inactive); in assay [11], -1.97 (inactive); in [13] it was 1.9 (inactive). Moreover, the z-score in assay [14] is 1.27 (inactive); in [15], 1.04 (inactive); in assay [16], 1.12 (inactive); in [17] it was -0.919; in [18], -0.874 (inactive); in assay [19], -5.01 (inactive). Further, the z-score in assay [20] was -4.14.
